The values below come from PubChem BioAssay (NCATS).

Assay [1] in a line: Cell Viability - HUV-EC-C (AID 542).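 Further: cells exposed to compound for 40 hours; on the % scale 0 is the no-effect control and ±100 the full control effect; nearly all actives have a fitted effect of over 35% in size.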 In short, it runs like this: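 qHTS cytotoxicity: HUV-EC-C, 1000 cells/well, 5 hr settle, compound 40 hr 37 °C, CellTiter-Glo, luminescence. AC50 via Hill equation.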
Assay [2] is described as follows: Cell Viability - SH-SY5Y (AID 544).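 Further: cells exposed to compound for 40 hours; 0% = DMSO alone and -100% = 100 µM tamoxifen; nearly all actives have a fitted effect of over 55% in size.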 In short, it runs like this:
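Luminescent ATP read-out (CellTiter-Glo) measures loss of viable SH-SY5Y neuroblastoma cells after 40 hr compound exposure at 37 °C. AC50 values derive from standard Hill modelling of qHTS concentration-response data.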

Assay [3] can be described thus: Cellular Toxicity (caspase-3) SHSY5Y (AID 657). In short, it runs like this:
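Luminescent Caspase-Glo 3/7 read-out, 1 hr room temperature, follows 16 hours of compound treatment of SH-SY5Y cells at 37 °C. Normalization: DMSO basal, 10 uM staurosporine as 100%; AC50 values from Hill-equation concentration-response fits.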

A short description of assay [4]: Cellular Toxicity (caspase-3) SK-N-SH (AID 661).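 Further: 0% = DMSO basal and 100% = 10 µM staurosporine.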 In short, it runs like this: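 Human neuroblastoma SK-N-SH, 1500 cells/well, 5 hr pre-incubation, then compound 16 hr, 37 °C. Caspase-Glo 3/7 reagent, 1 hr RT, luminescence. Norm. to DMSO/10 uM staurosporine; Hill-fit AC50.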
The nature of assay [5]: Cellular Toxicity (caspase-3) H-4-II-E (AID 663).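 Further: 0% = DMSO basal and 100% = 100 µM tamoxifen.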 The following applies: Potency: caspase-3 activation. In a few lines: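 Rat hepatoma H-4-II-E cells (1500/well) plated 5 hr, then exposed to compound titrations for 16 hr at 37 °C. Caspase-Glo 3/7 luminescence read after 20 min at RT; data normalized to DMSO and 100 uM tamoxifen, AC50 from Hill fits.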
The nature of assay [6]: MultiTox-Fluor Cytotoxicity Assay - LYMP1-001 - Dead Cells (AID 946).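 Further: 0% = DMSO and 100% = tetraoctylammonium bromide.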 In a few lines:
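In this qHTS, 15 uM tetraoctylammonium bromide defined 100% and DMSO defined basal activity. Lymphoblastoid cells (LYMP1-001, 2500 per well) received compound for 16 hr at 37 C before a fluorogenic dead-cell substrate readout at 485/520 nm.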

The nature of assay [7]: Cell Viability - LYMP1-002 - Assay at 16 hr (AID 948).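 Further: 0% = DMSO alone and full effect = 92 µM tetraoctylammonium bromide.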 In a few lines:
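ATP luminescence (CellTiter-Glo) was measured after 16 hr compound exposure at 37 C of 2500 lymphoblastoid LYMP1-002 cells per well. Concentration-response curves were fitted with the Hill equation to give AC50.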

The nature of assay [8]: MultiTox-Fluor Cytotoxicity Assay - LYMP1-002 - Live Cells (AID 955). Further: on the % scale 0 is the no-effect control and ±100 the full control effect. In a few lines:
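Read-out is live-cell protease activity (cell-permeant GF-AFC substrate, fluorescence Ex/Em=405/510), where a decrease indicates acute toxicity. Human lymphoblastoid cells were treated 16 hours at 37 C in a concentration series, and AC50 values came from standard Hill modelling.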

Assay [9] is described as follows: Cell Viability - LYMP2-013 (AID 970).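 Further: series mostly up to about 92 µM; 0% = DMSO only and full inhibition = tetraoctylammonium bromide control; nearly all actives have a fitted effect of over 55% in size.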 In a few lines: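 qHTS; 2500 lymphoblastoid cells/well; 5 hr 37 C settle; cpd 24 hr 37 C; CellTiter-Glo, 30 min RT; luminescence. AC50 = Hill fit.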
The nature of assay [10]: Cell Viability - LYMP2-017 (AID 972). Further: series mostly up to about 92 µM; on the % scale 0 is the no-effect control and ±100 the full control effect; nearly all actives have a fitted effect of over 55% in size. In short, it runs like this:
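2500 cells/well, 5 h 37 C; cpd 24 h 37 C in complete medium; CellTiter-Glo, 30 min RT; luminescence (ATP). AC50 via Hill fit, qHTS.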

Assay [11] in a line: Cell Viability - LYMP2-007 (AID 979).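 Further: cells exposed to compound for 24 h before reading; 0% = DMSO only and the negative end = 92 µM tetraoctylammonium bromide; nearly all actives have a fitted effect of over 60% in size.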 In a few lines:
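Luminescent ATP signal (CellTiter-Glo) serves as the viability read-out after 24 hr compound treatment of lymphoblastoid cells in complete medium at 37 C. Concentration-response data were fitted to the Hill equation to give AC50 values.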

Assay [12] in a line: Cell Viability - LYMP2-010 (AID 981). Further: on the % scale 0 is the no-effect control and ±100 the full control effect; nearly all actives have a fitted effect of over 55% in size. In a few lines: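 Luminescent ATP signal (CellTiter-Glo) served as the viability read-out. Cells of the human lymphoblastoid line were treated with compound over a concentration range for 24 hours at 37 C, and AC50 values came from Hill-equation modeling.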
Assay [13] is described as follows: Cell Viability - LYMP2-012 (AID 982).
The nature of assay [14]: Cell Viability - LYMP2-018 (AID 985).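 Further: compound exposure lasted 24 hr at 37 °C; plate controls were DMSO only for no effect and tetraoctylammonium bromide at 92 µM for full effect; nearly all actives have a fitted effect of over 50% in size.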 In a few lines:
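Luminescent ATP signal (CellTiter-Glo, read after 30 min at room temperature) reports viable cells after 24 hr compound treatment at 37 C. Concentration-response data were fitted to the standard Hill equation for AC50.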

A short description of assay [15]: Cell Viability - LYMP2-020 (AID 986). In short, it runs like this:
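Luminescent ATP signal (CellTiter-Glo, 30 min at room temperature) is the read-out after 24 h compound treatment of lymphoblastoid cells at 37 C. AC50 values come from Hill-equation fits across concentrations.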

Assay [16] is described as follows: Cell Viability - LYMP2-022 (AID 987). In a few lines:
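qHTS: human lymphoblastoid cells 2500/well; 5 hr 37 C; cpd added; 24 hr 37 C; CellTiter-Glo, 30 min RT; luminescence. AC50 via Hill fit; tetraoctylammonium bromide positive ctrl.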

Assay [17] can be described thus: Cell Viability - LYMP2-024 (AID 988).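 Further: plate controls were DMSO only for no effect and 92 µM tetraoctylammonium bromide for full effect; nearly all actives have a fitted effect of over 60% in size.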 In a few lines:
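Steps: seed 2500 cells/well, 5 hr 37 C; add compound, 24 hr 37 C; add CellTiter-Glo, 30 min room temperature; read luminescence. AC50 derived by Hill modelling of concentration-dependent ATP loss.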

The nature of assay [18]: qHTS assay for small molecule antagonists of retinoid X receptor alpha signaling (AID 588546).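 Further: cells stimulated with 9-cis-retinoic acid as agonist; on the % scale 0 is the no-effect control and ±100 the full control effect.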 The following applies: HEK293T RXRa-UAS-bla, beta-lactamase ratio, antagonist mode; measured here: W530 green channel, cytotoxicity proxy. In short, it runs like this:
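Beta-lactamase reporter inhibition, read as CCF4 fluorescence ratio (ex 405, em 460/530 nm) after 2 h at RT. HEK293T UAS-bla cells, 2500/well, were stimulated with 9-cis-RA at 500 or 100 nM final alongside test compound for 18 h at 37 C.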
On the technique in general: qHTS replaces the single test concentration by a dilution series.

Assay [19] in a line: qHTS assay for small molecule agonists of the antioxidant response element (ARE) signaling pathway measured by Nrf2-dependant transcriptional activity - cell viability counter screen (AID 720653; active means well fitted curve in the direction sought with a large enough effect in the repeat runs; an effect the other way counts as inactive or inconclusive; further: on the % scale 0 is the no-effect control and ±100 the full control effect). To be noted: ARE-bla HepG2 viability, CellTiter-Glo ATP luminescence, 16 h; max response: stronger effect = lower value. In a few lines:
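ARE-bla HepG2 cells treated with compounds for 16 h at 37C; this counter screen measures viability as intracellular ATP by CellTiter-Glo luminescence after 30 min at room temperature.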

The nature of assay [20]: qHTS assay for cell viability of HEK293 cells (AID 743288). Further: on the % scale 0 is the no-effect control and ±100 the full control effect; nearly all actives have a fitted effect of over 50% in size. To be noted: ATP luminescence (CellTiter-Glo), 18 h; max response: stronger effect = lower value. In short, it runs like this: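 Total intracellular ATP, measured with a luciferase-coupled reagent, indicates the number of viable HEK293 cells. Exposure to test chemicals lasts 18 h at 37 C in 1,536-well format at 2,000 cells/well.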

Each structure is given as a SMILES string. “And” between values parts separate entries of the source, which are not always exact repeats. Equal entries are not always repeated. Records with an inconclusive call do not appear. The source made the active and inactive calls. Unless noted, the call rests on the fitted dose curve; in most records, active means well fitted curve in the direction sought with a large enough effect; inconclusive means small, poorly fitted or top-dose-only effect, or another doubt; inactive means no such curve, though single readings can be large; an effect the other way counts as inactive or inconclusive.

With `Nc1ccc(Cl)cc1Cl`, the result in [1], in [3] and in assay [4] was inactive. The Potency entry in assay [2], in assay [5], in assay [6], in [7], in [8] and in assay [9] was “inactive” each time. Further, the Potency entry in assay [10], in assay [11], in assay [12], in [13], in [14] and in [15] was “inactive” each time. The Potency entry in assay [16] and in assay [17] was “inactive” in each case. For the same molecule, the max response in assay [18] is 2.24% and -0.667%; in assay [19], -3.23% (inactive) and 2.15% (inactive); in [20] it was 1.15% (inactive) and -5.99% (inactive).

With `CN(C)C=O`, the molecule was classed as inactive in assay [1], in assay [3] and in assay [4]. The Potency result in [2], in assay [5], in [6], in assay [7], in assay [8] and in [9] was “inactive” each time. Besides, the Potency result in assay [10], in assay [11], in [12], in assay [13], in [14] and in assay [15] was “inactive” throughout. The Potency result in assay [16] and in [17] was “inactive” in each case. In addition, the max response in assay [18] was 4.64% and -5.61%; in assay [19], -6.03% (inactive) and 8.83% (inactive) and -4.93% (inactive); in assay [20], -10.8% (inactive) and 1.33% (inactive) and 0.809% (inactive).

Consider `C=CCOC(=O)c1ccccc1C(=O)OCC=C`, for which the result in assay [1], in assay [3] and in assay [4] was inactive. In addition, the Potency entry in assay [2], in assay [5], in assay [6], in assay [7], in assay [8] and in assay [9] was “inactive” each time. The Potency entry in assay [10], in assay [11], in assay [12], in assay [13], in [14] and in [15] was “inactive” throughout. The Potency entry in assay [16] and in assay [17] was “inactive” throughout. Also, the max response was -4.9% and -9.66% in assay [18]; -21% (inactive) and -8.82% (inactive) in assay [19]; 7.73% (inactive) and -19.3% (inactive) in assay [20].

In the case of `COc1ccc2nc(N)sc2c1`, the outcome in assay [1], in assay [3] and in assay [4] was inactive. The Potency entry in assay [2], in assay [5], in [6], in assay [7], in assay [8] and in assay [9] was “inactive” throughout. Also, the Potency entry in [10], in assay [11], in assay [12], in [13], in assay [14] and in assay [15] was “inactive” in each case. Besides, the Potency result in [16] and in assay [17] was “inactive” throughout. The max response is -1.24% and 0.0893% in assay [18]; -11.5% (inactive) and -7.03% (inactive) in [19]; 3.97% (inactive) and -4.38% (inactive) in assay [20].

Turning to `O=C(O)CC(C(=O)O)C(CC(=O)O)C(=O)O` (stereo not given), the outcome in assay [1], in [3] and in assay [4] was inactive. Further, the Potency result in assay [2], in assay [5], in [6], in [7], in assay [8] and in assay [9] was “inactive” throughout. Besides, the Potency result in [10], in assay [11], in assay [12], in assay [13], in assay [14] and in assay [15] was “inactive” each time. Besides, the Potency entry in assay [16] and in assay [17] was “inactive” throughout. For the same molecule, the max response was 3.1% and -5.42% in [18]; -9.78% (inactive) and -3.54% (inactive) in [19]; -0.385% (inactive) and -19.1% (inactive) in [20].

For `Cc1ccccc1C`, the call in assay [1], in assay [3] and in assay [4] was inactive. In addition, the Potency entry in assay [2], in [5], in [6], in assay [7], in assay [8] and in [9] was “inactive” each time. In addition, the Potency result in [10], in assay [11], in assay [12], in assay [13], in assay [14] and in [15] was “inactive” each time. Further, the Potency result in assay [16] and in assay [17] was “inactive” throughout. The max response in assay [18] is -1.73% and -2.63%; in assay [19], -17.8% (inactive) and 4.54% (inactive); in assay [20], -12.4% (inactive) and -5.18% (inactive).

As to `O=NO`, the result in assay [1], in assay [3] and in [4] was inactive. Also, the Potency result in [2], in [5], in [6], in assay [7], in assay [8] and in assay [9] was “inactive” throughout. For the same molecule, the Potency result in [10], in assay [11], in assay [12], in [13], in [14] and in [15] was “inactive” in each case. The Potency result in [16] and in assay [17] was “inactive” each time. Also, the max response is -4.23% and -6.24% in assay [18]; -5.36% (inactive) and 6.29% (inactive) in assay [19]; 0.172% (inactive) and -0.275% (inactive) in assay [20].

For `C1OCOCO1`, the result in assay [1], in assay [3] and in assay [4] was inactive. The Potency entry in assay [2], in [5], in assay [6], in assay [7], in assay [8] and in assay [9] was “inactive” throughout. For the same molecule, the Potency result in [10], in assay [11], in assay [12], in assay [13], in assay [14] and in assay [15] was “inactive” throughout. Also, the Potency entry in assay [16] and in [17] was “inactive” throughout. The max response in [18] is -18.1%; in assay [19], -3.94% (inactive); in assay [20], -3.72% (inactive).

For `C/C=C\c1ccc(OC)cc1`, the molecule was called inactive in [1], in [3] and in assay [4]. Also, the Potency entry in assay [2], in [5], in assay [6], in assay [7], in assay [8] and in assay [9] was “inactive” in each case. The Potency entry in [10], in assay [11], in [12], in [13], in assay [14] and in assay [15] was “inactive” throughout. The Potency entry in assay [16] and in assay [17] was “inactive” each time. For the same molecule, the max response is 1.79% in assay [18], -0.534% (inactive) in assay [19] and 8.66% (inactive) in assay [20].
